# PubChem BioAssay (NCI)
# This is part of a sample that, as a whole, favours compounds with a hit. Of some 83,000 tested, about 20% had one in any assay.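 Negative percent growth values reflect cell death: -40 means 40% of the cells present at the start died, and -100 means all died.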 A number with no mark means an inactive call. Calls of active or inactive are those of the source. How the source made its calls: active means growth percent below 10; inactive means the rest.
# Experiments:
# Assay in all cases: NCI-60 one-dose screen, 48 h (100 = growth as untreated, 0 = no growth, -100 = all killed)
# RPMI-8226 leukemia = conditions: 10 µM unless noted
# OVCAR-8 ovarian = conditions: 10 µM unless noted
# OVCAR-5 ovarian = conditions: 10 µM unless noted
# OVCAR-4 ovarian = conditions: 10 µM unless noted
# SK-OV-3 ovarian = conditions: 10 µM unless noted
# IGROV1 ovarian = conditions: 10 µM unless noted
# OVCAR-3 ovarian = conditions: 10 µM unless noted
# HS 578T breast = conditions: 10 µM unless noted
# NCI/ADR-RES ovarian = conditions: 10 µM unless noted
# T-47D breast = conditions: 10 µM unless noted
# BT-549 breast = conditions: 10 µM unless noted
# MDA-MB-435 melanoma = conditions: 10 µM unless noted
# SW-620 colon = conditions: 10 µM unless noted
# MCF7 breast = conditions: 10 µM
# HCT-116 colon = conditions: 10 µM unless noted
# HCC-2998 colon = conditions: 10 µM unless noted
# KM12 colon = conditions: 10 µM unless noted
SMILES,growth (RPMI-8226 leukemia),growth (OVCAR-8 ovarian),growth (OVCAR-5 ovarian),growth (OVCAR-4 ovarian),growth (SK-OV-3 ovarian),growth (IGROV1 ovarian),growth (OVCAR-3 ovarian),growth (HS 578T breast),growth (NCI/ADR-RES ovarian),growth (T-47D breast),growth (BT-549 breast),growth (MDA-MB-435 melanoma),growth (SW-620 colon),growth (MCF7 breast),growth (HCT-116 colon),growth (HCC-2998 colon),growth (KM12 colon)
CN1CCN(Cc2ccc(NC(=O)c3cncc(C#Cc4nc(N)nc5[nH]ncc45)c3)cc2C(F)(F)F)CC1,55.2%,100%,108%,88.8%,122%,109%,66.5%,99.1%,114%,93.5%,82.9%,81.5%,28%,69.1%,49.1%,133%,81.9%
CN1CCN(Cc2ccc(C(=O)Nc3cncc(C#Cc4cnc(N)c5ccccc45)c3)cc2C(F)(F)F)CC1,-41.4% (active),-17.8% (active),-44% (active),-44.5% (active),35.2%,-47.4% (active),-74.1% (active),-35.4% (active),-25.4% (active),-10.5% (active),72%,-89.2% (active),-66.3% (active),-68.3% (active),-84.5% (active),-52.6% (active),-70.4% (active)
O=C(Nc1ccc(N2CCNCC2)cc1)c1[nH]ncc1Nc1cc(Oc2ccccc2)ncn1,-52.9% (active),26.9%,-26.4% (active),43.3%,19.4%,19.7%,6.24% (active),32.4%,77.5%,40%,17.5%,35.8%,-65.5% (active),-0.204% (active),-33.6% (active),-18.1% (active),-78% (active)
CCOC(=O)c1cc2c(n1Cc1cc(OC)cc(OC)c1)-c1oncc1CCC2,20.2%,19.5%,58.9%,37.7%,-0.349% (active),-38.4% (active),-35.7% (active),21.5%,6.97% (active),66.8%,25.2%,-24.9% (active),24.7%,12.5%,15.1%,19.3%,19.1%
CCOC(=O)c1cnc2ccc(Cl)cc2c1NCCCN(C)C,-3.54% (active),-3.54% (active),53.8%,-12.1% (active),14.5%,-16.2% (active),18.8%,33%,7.93% (active),14.6%,31.6%,19.6%,14.6%,7.48% (active),12.4%,-13.2% (active),17.5%
CC(=O)c1ccc2oc(=O)n(Cc3ccc(C#N)cc3)c(=O)c2c1,106%,103%,103%,96.3%,119%,108%,117%,103%,110%,104%,102%,99.3%,100%,98.9%,110%,102%,102%
Clc1ccc(Nc2nnc(-c3ccc4c(c3)OCO4)o2)cc1,91.1%,94.2%,104%,102%,102%,101%,114%,109%,98.6%,82.5%,116%,99.9%,102%,93.4%,96.7%,98.6%,99.5%
CCN(CCO)CCNc1ccc(C)c2sc3cc(Cl)ccc3c(=O)c12,28.2%,38.6%,64.4%,70.8%,62.2%,56.6%,39.3%,41.9%,45.4%,53.9%,69.6%,-68.6% (active),-85% (active),-83.1% (active),-66.1% (active),-96.8% (active),7.87% (active)
COc1c2ccoc2c(/C=C/C=O)c2oc(-c3ccccc3)cc(=O)c12,28%,26.1%,106%,57.8%,96.3%,80.5%,57.7%,74.8%,32.4%,47%,41.2%,64.6%,10%,31.5%,-56.6% (active),104%,91.4%
Cn1c(=O)n(C)c2cc(CNCCNc3ccnc4cc(Cl)ccc34)ccc21,34.1%,66.6%,76.7%,81.5%,86.2%,98.8%,89.3%,77.6%,80.3%,82.4%,90.8%,38.7%,23.1%,74.2%,28.1%,27.4%,54.5%
CCCCOCc1cc(CN2CCN(C)CC2)c(O)c2ncccc12,48.2%,27.1%,73%,31.1%,42.5%,80.8%,23.9%,79.3%,5.45% (active),67.3%,62%,80.8%,45.6%,27.2%,19.1%,57.8%,40.6%
O=c1[nH]nnc2c1ncn2C1OC(CO)C(O)C1O (stereo unspecified),37.6%,95.9%,87.4%,35.9%,14.5%,32.7%,41.7%,103%,39.5%,77.1%,97.7%,76.5%,63.3%,63.9%,51.8%,34.4%,60.7%
COc1ccc(Nc2cc(C)nc(NCc3ccccc3)n2)cc1,8.08% (active),24.1%,62%,46.7%,92.5%,37.5%,6.99% (active),60.5%,77.8%,63%,97.6%,18.5%,15%,11.1%,15.4%,21.2%,5.56% (active)
CCOC(=O)C1(C(=O)OCC)N=C(c2ccccc2)C=C1c1ccccc1,61.6%,87.2%,97.8%,81.6%,105%,92.4%,86.9%,94.9%,76.5%,62.2%,97.9%,103%,93.3%,79.5%,78.4%,105%,93.6%
COc1cc(C(=O)Nc2ccc(-c3nc4ccccc4[nH]3)cc2)cc(OC)c1OC,19.2%,27.1%,83.5%,61.6%,56.1%,46.8%,9.3% (active),72.5%,52.5%,60%,60.6%,-25.2% (active),14.7%,11.6%,24.1%,57.6%,33.8%
COc1cc(C(=O)NN=C2c3ccccc3-c3ccccc32)cc(OC)c1OC,23%,34.5%,63.4%,55.5%,22.9%,32.3%,-1.71% (active),50.6%,23.3%,37.8%,43.3%,-22.6% (active),19.5%,11.9%,20.4%,77.9%,29.3%
Oc1c(C(Nc2ccccn2)c2cccc(Oc3ccccc3)c2)ccc2cccnc12 (stereo unspecified),-50.6% (active),-85.2% (active),-84.1% (active),-96.7% (active),-90.1% (active),-91.7% (active),-96.6% (active),-47.6% (active),-81.1% (active),-71% (active),-74.5% (active),-90.1% (active),-88% (active),-83% (active),-85.3% (active),-84.5% (active),-89.9% (active)
CCN(CC)CCCNc1ccnc2cc3ccccc3cc12,74.2%,60.1%,84.7%,77.4%,72.4%,81.2%,74.5%,68.4%,71.1%,66%,94.2%,87.3%,83%,81.7%,60.1%,78.7%,80.8%
